Assay results as given in the supplement of paper PMC3414501.
Where a name gives a salt, the structure may show the parent alone.

These compounds were tested on S. cerevisiae SK1 pCDA2-eGFP (USY613), sporulating (assay: CDA2-GFP sporulation assay sensitivity score (z-score vs DMSO controls); higher = stronger inhibition of sporulation, active = hit call of the paper).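 Further: active if sensitivity score above 5.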

SMILES	CDA2-GFP sporulation assay sensitivity score
COc1c(N2C[C@@H]3CCCN[C@@H]3C2)c(F)cc2c(=O)c(C(=O)O)cn(C3CC3)c12 [Moxifloxacin hydrochloride] (stock concentration (mM, diluted 1:100): 9.2)	2.59 (inactive)
CC(=O)N1CCN(c2ccc(OCC3COC(Cn4ccnc4)(c4ccc(Cl)cc4Cl)O3)cc2)CC1 (configuration not stated) [Ketoconazole] (stock concentration (mM, diluted 1:100): 10)	0.13 (inactive)
OC[C@H]1O[C@@H](Oc2cc(O)cc(/C=C/c3ccc(O)cc3)c2)[C@H](O)[C@@H](O)[C@@H]1O [Piceid] (stock concentration (mM, diluted 1:100): 10)	0.56 (inactive)
CC(C)c1ccc2oc3nc(N)c(C(=O)O)cc3c(=O)c2c1 [Amlexanox] (stock concentration (mM, diluted 1:100): 10)	-0.73 (inactive)
CCCN1CCCC[C@H]1C(=O)Nc1c(C)cccc1C [Ropivacaine hydrochloride] (stock concentration (mM, diluted 1:100): 7.7)	3.5 (inactive)
C=C1/C(=C\C=C2/CCC[C@]3(C)[C@@H]([C@H](C)CCCC(C)(C)O)CC[C@@H]23)C[C@@H](O)C[C@@H]1O [Calcitriol] (stock concentration (mM, diluted 1:100): 10)	3.05 (inactive)
NC1CCN(c2nc3c(cc2F)c(=O)c(C(=O)O)cn3-c2ccc(F)cc2F)C1 (configuration not stated) [Tosufloxacin tosylate] (stock concentration (mM, diluted 1:100): 7)	1.34 (inactive)
CS(=O)(=O)c1ccc(-c2cc(Br)sc2-c2ccc(F)cc2)cc1 (stock concentration (mM, diluted 1:100): 10)	12.1 (inactive)
O=C(c1ccc(F)cc1)C1CCN(CCn2c(=S)[nH]c3ccccc3c2=O)CC1 [Altanserin] (stock concentration (mM, diluted 1:100): 10)	2.43 (inactive)
Cc1cccc(C)c1NC(=O)C(C)N (configuration not stated) [Tocainide] (stock concentration (mM, diluted 1:100): 10)	0.62 (inactive)
Clc1ccccc1C(c1ccccc1)(c1ccccc1)n1ccnc1 [Clotrimazole] (stock concentration (mM, diluted 1:100): 10)	3.7 (inactive)
CCN1CCN(c2cc3c(cc2F)c(=O)c(C(=O)O)cn3C2CC2)CC1 [Enrofloxacin] (stock concentration (mM, diluted 1:100): 10)	2.66 (inactive)
CCCCC1=NC2(CCCC2)C(=O)N1Cc1ccc(-c2ccccc2-c2nnn[nH]2)cc1 [Irbesartan] (stock concentration (mM, diluted 1:100): 10.1)	-0.17 (inactive)
CNCC[C@@H](Oc1ccccc1C)c1ccccc1 [Atomexetine hydrochloride] (stock concentration (mM, diluted 1:100): 8.7)	0.57 (inactive)
CN(C)CCCSc1ccccc1NC(=O)/C=C/c1ccccc1 [Cinanserin] (stock concentration (mM, diluted 1:100): 10)	1.28 (inactive)
CCOC(=O)C1=C(C)NC(C)=C(C(=O)OCC)C1c1ccccc1/C=C/C(=O)OC(C)(C)C [Lacidipine] (stock concentration (mM, diluted 1:100): 10)	6.44 (inactive)
CCCCC(=O)N(Cc1ccc(-c2ccccc2-c2nnn[nH]2)cc1)[C@H](C(=O)O)C(C)C [Valsartan] (stock concentration (mM, diluted 1:100): 10)	0.42 (inactive)
COc1ccccc1N1CCN(CCCNc2cc(=O)n(C)c(=O)n2C)CC1 [Urapidil hydrochloride] (stock concentration (mM, diluted 1:100): 10)	1.04 (inactive)

Each compound was assayed on S. cerevisiae AD1-9 (efflux-pump deficient), vegetative growth in YPD (assay: growth sensitivity score (doubling time z-score vs DMSO controls); higher = slower growth, strongly negative scores also mark growth inhibition (complete suppression), active = hit call of the paper).
In short: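 Yeast (Saccharomyces cerevisiae BY4741 and AD1-9) was grown in rich medium in microtiter plates from a starting OD600 of 0.065, with optical density read every 15 min over 24 hours. The growth sensitivity score was the difference between compound and solvent-only means, divided by the solvent-only standard deviation. Every experiment had eight solvent-only wells.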

SMILES	growth sensitivity score
C[N+]1(C)CCC(OC(=O)C(O)(c2ccccc2)C2CCCC2)C1 (configuration not stated) [Glycopyrrolate] (stock concentration (mM, diluted 1:100): 10)	-0.14 (inactive)
CN1C2CCCC1CC(NC(=O)c1nn(C)c3ccccc13)C2 (configuration not stated) [Granisetron hydrochloride] (stock concentration (mM, diluted 1:100): 9)	-1.22 (inactive)
CC(C(=O)O)c1ccc(CC2CCCC2=O)cc1 (configuration not stated) [Loxoprofen sodium] (stock concentration (mM, diluted 1:100): 9.1)	-0.52 (inactive)
C#C[C@]1(O)CC[C@H]2[C@@H]3[C@H](C)CC4=C(CCC(=O)C4)[C@H]3CC[C@@]21C [Tibolone] (stock concentration (mM, diluted 1:100): 10)	10.2 (active)
O=c1c(O[C@@H]2O[C@H](CO)[C@@H](O)[C@H](O)[C@H]2O)c(-c2ccc(O)c(O)c2)oc2cc(O)cc(O)c12 [Isoquercetrin] (stock concentration (mM, diluted 1:100): 10)	-0.6 (inactive)
COc1cc2nc(N3CCN(C(=O)C4CCCO4)CC3)nc(N)c2cc1OC (configuration not stated) [Terazosin] (stock concentration (mM, diluted 1:100): 9.5)	-0.95 (inactive)
C[C@H](CCC(=O)O)[C@H]1CC[C@H]2[C@@H]3C(=O)C[C@@H]4CC(=O)CC[C@]4(C)[C@H]3CC(=O)[C@]12C [Dehydrocholic acid] (stock concentration (mM, diluted 1:100): 10)	-1.13 (inactive)
COc1cccc2c1C(=O)c1c(O)c3c(c(O)c1C2=O)C[C@@](O)(C(=O)CO)C[C@@H]3O[C@H]1C[C@H](N)[C@@H](O)[C@H](C)O1 [Epirubicin hydrochloride] (stock concentration (mM, diluted 1:100): 9.4)	93.9 (active)
O=C(O)C[C@H](O)C[C@H](O)/C=C/c1c(C2CC2)nc2ccccc2c1-c1ccc(F)cc1 [Livalo] (stock concentration (mM, diluted 1:100): 5)	32.2 (active)
COc1nc(C)nc(Cl)c1NC1=NCCN1 [Moxonidine hydrochloride] (stock concentration (mM, diluted 1:100): 9.2)	-1.22 (inactive)
C=CC1=C(C(=O)O)N2C(=O)[C@@H](NC(=O)/C(=N\O)c3csc(N)n3)[C@H]2SC1 [Cefdinir] (stock concentration (mM, diluted 1:100): 10)	-1.07 (inactive)
COc1ccc2c3c1O[C@H]1C[C@@H](O)C=C[C@@]31CCN(C)C2 [Galanthamine] (stock concentration (mM, diluted 1:100): 8.8)	-1.27 (inactive)
Cc1c(O)cccc1C(=O)N[C@@H](CSc1ccccc1)[C@H](O)CN1C[C@H]2CCCC[C@H]2C[C@H]1C(=O)NC(C)(C)C [Nelfinavir mesylate] (stock concentration (mM, diluted 1:100): 8.6)	16.2 (active)
c1cnc(N2CCN(Cc3ccc4c(c3)OCO4)CC2)nc1 [Piribedil] (stock concentration (mM, diluted 1:100): 9.7)	-3.77
CC(=O)[C@H]1CC[C@H]2[C@@H]3CCC4=CC(=O)CC[C@]4(C)[C@H]3CC[C@]12C [Progesterone] (stock concentration (mM, diluted 1:100): 10)	112 (active)
C[C@H]1O[C@H](O[C@H]2[C@H](O)[C@@H](O)[C@@H](O[C@H]3[C@H](O)[C@@H](O)C(O)O[C@@H]3CO)O[C@@H]2CO)[C@H](O)[C@@H](O)[C@@H]1N[C@H]1C=C(CO)[C@@H](O)[C@H](O)[C@H]1O (some centres not stated) [Acarbose] (stock concentration (mM, diluted 1:100): 10)	-2.1
CN(C)CCC=C1c2ccccc2COc2ccccc21 [Doxepin] (stock concentration (mM, diluted 1:100): 10)	5.43 (active)
O=C1CC2(CCCC2)CC(=O)N1CCNCC1COc2ccccc2O1 (configuration not stated) (stock concentration (mM, diluted 1:100): 10)	3.73 (active)
Cn1c(NCCN(CCO)CCCc2ccc([N+](=O)[O-])cc2)cc(=O)n(C)c1=O [Nifekalant hydrochloride] (stock concentration (mM, diluted 1:100): 9.2)	0.65 (inactive)
COc1c(N2C[C@@H]3CCCN[C@@H]3C2)c(F)cc2c(=O)c(C(=O)O)cn(C3CC3)c12 [Moxifloxacin hydrochloride] (stock concentration (mM, diluted 1:100): 9.2)	22.4 (active)
CC(=O)N1CCN(c2ccc(OCC3COC(Cn4ccnc4)(c4ccc(Cl)cc4Cl)O3)cc2)CC1 (configuration not stated) [Ketoconazole] (stock concentration (mM, diluted 1:100): 10)	155 (active)
OC[C@H]1O[C@@H](Oc2cc(O)cc(/C=C/c3ccc(O)cc3)c2)[C@H](O)[C@@H](O)[C@@H]1O [Piceid] (stock concentration (mM, diluted 1:100): 10)	0.32 (inactive)
CC(C)c1ccc2oc3nc(N)c(C(=O)O)cc3c(=O)c2c1 [Amlexanox] (stock concentration (mM, diluted 1:100): 10)	0.42 (inactive)
CCCN1CCCC[C@H]1C(=O)Nc1c(C)cccc1C [Ropivacaine hydrochloride] (stock concentration (mM, diluted 1:100): 7.7)	-2 (inactive)
